Data as given in PubChem BioAssay (EPA / NIEHS).
Records with an inconclusive call do not appear. Active and inactive are the calls of the source. Rule for the calls: active = hit-call score of the fitted dose curve at least 0.9, where 1 is the maximum; inconclusive = response in the unintended direction; inactive = score below 0.9.

Each compound was assayed against human Adenosine Transporter (Adot), SLC29A1 (gene 2030) (UniProt Q99808) (assay: NVS_TR_hAdoT: NovaScreen (NVS) Transporter Assay for human Adenosine Transporter (Adot) (AID 2283368)).
How it was run: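 U937-derived membranes, cell-free radioligand binding, filter scintillation 1 h after dosing. 25 uM duplicate screen; hits (e.g. 30% inhibition) run in concentration-response up to 50 uM; loss of signal versus DMSO.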

human Adenosine Transporter (Adot), SLC29A1 (gene 2030), sequence (Q99808 whole entry, looked up): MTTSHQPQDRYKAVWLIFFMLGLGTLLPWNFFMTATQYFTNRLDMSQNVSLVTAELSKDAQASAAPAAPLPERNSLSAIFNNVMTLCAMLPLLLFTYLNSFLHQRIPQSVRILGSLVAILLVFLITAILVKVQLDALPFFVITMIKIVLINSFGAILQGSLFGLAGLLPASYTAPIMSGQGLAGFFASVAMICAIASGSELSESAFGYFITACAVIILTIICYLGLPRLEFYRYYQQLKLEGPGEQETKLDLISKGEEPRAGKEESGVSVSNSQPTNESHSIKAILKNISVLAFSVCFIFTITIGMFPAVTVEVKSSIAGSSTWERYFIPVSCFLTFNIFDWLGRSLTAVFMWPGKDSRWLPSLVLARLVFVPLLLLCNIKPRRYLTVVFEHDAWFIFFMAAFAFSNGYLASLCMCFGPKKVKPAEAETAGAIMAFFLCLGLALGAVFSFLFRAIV

AC50, active:
CCCCCCCCOC(=O)c1cc(O)c(O)c(O)c1 22.2 µM
CN(C)c1ccc(C(=C2C=CC(=[N+](C)C)C=C2)c2ccc(N(C)C)cc2)cc1 7.35 µM
CC/C(=C(/CC)c1ccc(O)cc1)c1ccc(O)cc1 17.6 µM
NCc1cccc(C2CCN(C(=O)c3ccc(C#Cc4ccccc4F)o3)CC2)c1 25 µM

The compounds below were run on guinea pig Dopamine Transporter (DAT), gene 100714898 (assay: NVS_TR_gDAT: NovaScreen (NVS) Transporter Assay for guinea pig Dopamine Transporter (DAT) (AID 2283369);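 note: active compounds lower bound radioligand signal relative to DMSO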).
How it was run: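 Guinea pig striatal membranes, cell-free radioligand binding with filter-based scintillation counting, read 2 h after dosing. Loss of signal versus DMSO baseline; single-concentration primary (25 uM) then concentration-response up to 50 uM.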

AC50, active:
CCN(CC)C(=O)c1cc(S(=O)(=O)Cc2ccccc2)c(N2CCC(c3ccccc3)CC2)cc1N(CC)CCN(C)C 6.53 µM
CN(C)c1ccc(C(=C2C=CC(=[N+](C)C)C=C2)c2ccc(N(C)C)cc2)cc1 7.68 µM
CCCCOC(=O)c1ccc(O)cc1 25 µM
NCc1cccc(C2CCN(C(=O)c3ccc(C#Cc4ccccc4F)o3)CC2)c1 10 µM
C[C@]12CC[C@@H]3c4ccc(O)cc4CC[C@H]3[C@@H]1CC[C@H]2O 0.231 µM
